TDP1 cell CPT: DT40-hTDP1 cell growth loss with CPT. chicken DT40 Tdp1-/-;hTDP1 cells + 20 nM CPT, ATP luminescence, 48 h. Potency, µM (series often up to 46.2 µM), inactives show at the highest dose activity change, negative = growth inhibition, actives largely listed as inhibitors. 12% of 420,000 active. AID 686979; further: potency means the concentration at half of the fitted maximal effect; on the % scale 0 is the no-effect control and ±100 the full control effect; nearly all actives have a fitted effect of over 55% in size
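Chicken DT40 Tdp1-/- cells complemented with human TDP1, 400 cells/well, exposed to compounds plus 20 nM camptothecin for at least 48 h at 37 C; viability read as ATP content by CellTiter-Glo luminescence.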
TDP1 cell noCPT: qHTS for Inhibitors of human tyrosyl-DNA phosphodiesterase 1 (TDP1): qHTS in cells in absence of CPT; DT40 Tdp1-/- hTDP1 cells, no CPT, ATP luminescence, 48 h; Potency, µM (highest dose often 46.2 µM), for the others: top-dose activity change, negative = growth inhibition, most hits filed as inhibitors; 15% of 420,000 active; AID 686978, 2013; further: potency means the concentration at half of the fitted maximal effect; on the % scale 0 is the no-effect control and ±100 the full control effect; nearly all actives have a fitted effect of over 55% in size
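Readout: luminescence from CellTiter-Glo after 30 min in the dark at RT. Cells: DT40 Tdp1-/- with stable hTDP1, 400/well. Exposure: compounds alone, ≥48 hr, 37 °C.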
DRD3 agonist: agonists of human D3 dopamine receptor. P35462. D3R DiscoveRx beta-arrestin cells, luminescence, 90 min. max activation, %. 0.58% of 410,000 active; in the data active means max activation above about 30%; further: 0% is about no effect
Target sequence (P35462 whole entry, looked up): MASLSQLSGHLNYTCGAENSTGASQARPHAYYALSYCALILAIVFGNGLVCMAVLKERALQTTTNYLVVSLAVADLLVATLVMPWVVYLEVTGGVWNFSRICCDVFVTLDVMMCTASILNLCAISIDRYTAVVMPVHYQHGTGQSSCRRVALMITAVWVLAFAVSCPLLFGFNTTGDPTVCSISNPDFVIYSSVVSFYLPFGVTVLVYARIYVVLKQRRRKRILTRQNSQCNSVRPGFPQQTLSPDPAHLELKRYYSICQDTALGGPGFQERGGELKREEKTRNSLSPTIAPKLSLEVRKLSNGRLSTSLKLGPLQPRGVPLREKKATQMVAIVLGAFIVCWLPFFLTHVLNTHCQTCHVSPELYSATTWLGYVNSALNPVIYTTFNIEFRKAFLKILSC
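Agonist mode: compounds and dopamine controls were applied to plated cells for 90 min at 37 degrees C after an overnight attachment at 1500 cells/well. Luminescent read-out followed 30 - 60 minutes at room temperature with DiscoveRx detection reagent.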
ClpP mod: qHTS Assay for Activators of ClpP. Potency, µM (doses to about 57.5 µM), for inactives: at the top dose activity change, negative = active. ATP-dependent Clp protease proteolytic subunit (Bacillus subtilis (strain 168)), P80244. 1.9% of 340,000 active. purified B. subtilis ClpP, FRET peptide cleavage, 20 min; active means well fitted falling curve with a large enough effect; inconclusive means small, poorly fitted or top-dose-only effect; inactive means no such curve, though single readings can be large or run the other way; further: potency means the concentration at half of the fitted maximal effect; the source files actives as falling curves though it sought activators and does not explain the sign; nearly all actives have a fitted effect of over 65% in size
Target sequence (P80244 whole entry, looked up): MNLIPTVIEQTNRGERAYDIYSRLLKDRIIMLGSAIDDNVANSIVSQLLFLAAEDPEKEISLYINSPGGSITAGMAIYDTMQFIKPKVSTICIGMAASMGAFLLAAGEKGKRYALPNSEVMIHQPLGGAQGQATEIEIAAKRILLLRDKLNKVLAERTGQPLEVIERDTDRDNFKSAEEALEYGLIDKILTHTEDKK
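Buffer: 100 mM Tris/HCl pH8, 100 mM KCl, 0.05% low protease BSA, 2.5% glycerol, 0.01% Tween-20. ClpP 10 microg/mL final; 20 min RT; delta FRET normalized to ADEP and DMSO controls.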
D3 antag: D3 dopamine receptor (human) antagonism. P35462. D3R cells, DiscoveRx beta-arrestin luminescence, antagonist mode; stronger effect = lower value. max response, negative = inhibition, %. 2.5% of 360,000 active. AID 652054; in the data active means max response below about -50%; inconclusive means no clear call, values can overlap the other calls; further: on the % scale 0 is the no-effect control and ±100 the full control effect
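Cells plated overnight at 1500 cells/well, then exposed to library compounds with dopamine controls for 90 minutes at 37 degrees C. DiscoveRx reagent added for 30–60 minutes at room temperature; luminescence read, quantitative HTS format.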
IL-1B inflam inh: inflammasome signaling inhibition, IL-1 beta readout. THP-1 LPS/ATP IL-1B secretion, AlphaLISA, 16 h; stronger effect = lower value. activity change, % at 57.5 µM. 4.7% of 360,000 active. AID 743279; in the data active means activity change below about -50%; inconclusive means mostly about -30% to -49%; further: on the % scale 0 is the no-effect control and ±100 the full control effect
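Secreted IL-1B measured by AlphaLISA bead assay after 16 h compound exposure of THP-1 cells; compounds (final up to 57.5 uM) added 1 h before LPS (250 ng/mL) and ATP (1.25 mM) stimulation; lower signal means less secretion.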
* hit, by the source's call; ? = inconclusive; · = not tested or not shown. Shown are actives, neighbours in structure and some others; about 21% of the full set was active somewhere. Unless noted, the call rests on the fitted dose curve; in most records, active means well fitted inhibition curve with a large enough effect; inconclusive means small, poorly fitted or top-dose-only effect; inactive means flat fitted curve, though single readings scatter.

SMILES	TDP1 cell CPT	TDP1 cell noCPT	DRD3 agonist	ClpP mod	D3 antag	IL-1B inflam inh
CCOC(=O)c1c(C)[nH]c(C(=O)OCC(=O)Nc2ccc(OC)c(Cl)c2)c1C	4.3%	-8.9%	-1.9	1.2%	19.9	-12.7
CCn1nc(NC(=O)Cc2ccc(OC)cc2)c2cc3cc(C)ccc3nc21	?	?	8.9	?	8.5	44.6
CCCn1c2ccccc2c2cnn(CC(=O)NCc3ccc(OC)cc3)c(=O)c21	?	?	12.9	?	·	·
CCOc1ccc(Oc2ccccc2NC(=O)C2=COCCO2)cc1	16.4µM*	?	5.2	0.3%	15.8	-2.3
Cc1cccc(N(CC(=O)N2CCc3ccccc3C2)S(C)(=O)=O)c1C	0.4%	-3.8%	-11.2	0.4%	-7.2	15.4
CC(Sc1nnc2c(n1)[nH]c1ccccc12)C(=O)NC1CCCCC1 (stereo unspecified)	23.1µM*	20.6µM*	-4.9	·	-10.3	-28.2
CCNC(=S)N1CCN(Cc2ccccc2)CC1	-18.0%	22.8%	2.1	-0.6%	8.9	-10.4
Cc1ccc(S(=O)(=O)N2CCN(CC(O)COc3ccccc3)CC2)cc1 (stereo unspecified)	3.7%	-16.0%	-9.2	·	-7.1	15.8
COc1ccc(CCCNC(=O)C2(C)Cc3c(-c4ccc(NC(C)=O)cc4)ccnc3O2)cc1 (stereo unspecified)	23.1µM*	25.9µM*	-18.6	4.3%	-62.3*	?
CN(C)S(=O)(=O)c1ccc(NC(=O)c2ccncc2)cc1	3.2%	-16.5%	7.4	·	6.9	8.8
O=C(c1ccc(COc2ccccc2Cl)o1)N1N=C(C(F)F)CC1(O)C(F)F (stereo unspecified)	23.1µM*	16.4µM*	7.4	1.5%	0.7	?
Cc1ccc(OCC(=O)NCCN2CCCC2)cc1	0.9%	-8.0%	-1.2	-2.8%	-20.8	0.7
Cc1cc(C)n(-c2nc(SCCN3CCOCC3)c3c4c(sc3n2)CCCC4)n1	-31.9%	20.6µM*	-13.3	·	1.4	23.1
CCOc1ccccc1NC(=O)COc1cccc2c(=O)n(CCOC)ccc12	11.6µM*	13µM*	12.3	-19.9%	·	·
COc1ccccc1CNc1nc(NCc2cccs2)nc2ccsc12	?	16.4µM*	0.3	-12.3%	0.0	-16.8
O=C(OCCOc1ccccc1)c1cc(S(=O)(=O)N2CCOCC2)c(Cl)cc1Cl	-22.7%	?	-2.3	-1.3%	?	-8.8
COc1ccc(C(=O)NCc2ccc3c(c2)CCN3C(C)=O)cc1OC	13.6%	-13.3%	6.3	-4.0%	·	·
COC(=O)[C@@H](Cc1ccccc1)NC(=O)NCCc1c[nH]c2ccccc12	-0.7%	?	-19.8	-1.2%	2.8	-97.9*
O=C(Cn1cncn1)c1ccc(Cl)cc1	-16.0%	-7.4%	1.9	·	-80.1*	-2.6
CCOC(=O)c1ccc(N2CCCCC2)c(NS(=O)(=O)c2cccc(C(F)(F)F)c2)c1	?	?	-4.4	-0.9%	22.1	0.0
COc1ccc(N2CCN(C(=O)c3cc4c(-c5cccc(OC)c5)nn(C)c4s3)CC2)cc1	?	14.6µM*	1.4	-2.1%	13.2	0.0
Cc1nc(-c2ccccc2)nc2[nH]ccc(=O)c12	13.4%	-5.3%	0.0	1.1%	1.5	41.1
CCc1ccc(NC(=O)c2cccc(N3CCCS3(=O)=O)c2)cc1	?	?	2.4	-1.1%	·	·
O=C(Nc1ccc([N+](=O)[O-])cc1Cl)c1ccccc1O	3.16µM*	3.16µM*	·	-3.7%	·	·
Clc1ccc(OCCN2CCCCC2)cc1Cl	-21.4%	?	-9.0	1.3%	-78.8*	35.5
SMILES	TDP1 cell CPT	TDP1 cell noCPT	DRD3 agonist	ClpP mod	D3 antag	IL-1B inflam inh
C[C@@H](O)[C@H]1C(=O)N2C(C(=O)O)=C(S[C@@H]3CN[C@H](C(=O)N(C)C)C3)[C@H](C)[C@H]12	-4.0%	-1.0%	2.7	·	·	·
Cc1ccc(C(=O)NCCc2nnc3n2CCN(C(=O)c2ccnc(Cl)c2)CC3)cc1	13.3%	1.3%	·	·	·	·
Clc1ccccc1CNCC1CCCO1 (stereo unspecified)	-3.5%	0.9%	-3.4	-0.9%	-16.8	-4.3
CCC(CC)C(=O)N1c2ccccc2C(C)(c2ccccc2)CC1(C)C (stereo unspecified)	18.4µM*	23.1µM*	3.5	-1.2%	·	·
Cc1ccccc1CC(=O)Nc1ccc(C(=O)N2CCCC2)cc1	-0.3%	1.6%	4.4	0.6%	17.6	-1.6
Brc1ccc(-c2cn3cc(Cc4ccccc4)sc3n2)cc1	-16.1%	-16.1%	7.4	-0.2%	·	·
COC(=O)[C@]1(Cc2ccccc2)N[C@H](CN(C)C(=O)COc2ccccc2)[C@@H]2C(=O)N(Cc3ccccc3)C(=O)[C@@H]21	20.6µM*	?	2.3	0.6%	-14.4	-0.2
CC(C)(C)OC(=O)NCc1ccc(CNC(=O)c2nc[nH]c2C(=O)N2CCN(c3ccccc3)CC2)cc1	?	25.9µM*	1.1	-2.1%	13.3	17.8
CCN(CC)CCN(C(=O)/C=C/c1cccs1)c1nc2ccc(F)cc2s1	?	?	-17.9	1.5%	-70.8*	-78.3*
Cc1cccc(CNC(=O)c2c3n(c(C)cc2=O)-c2ccccc2SC(c2ccsc2)C3)n1 (stereo unspecified)	-21.7%	-12.7%	·	·	·	·
COc1cccc(-c2nn(-c3ccccc3)cc2CN(C)Cc2c(C)nc3ccccn23)c1	?	?	-2.3	4.1%	23.2	16.4
O=[N+]([O-])c1ccc(-n2nnnc2-c2ccccc2)cc1	?	?	4.1	2.4%	1.7	12.5
N/N=C(\Cc1cscn1)c1ccc(O)cc1O	-7.9%	?	-1.4	·	-10.3	4.8
CNCCOc1ccc(Cl)c(Cl)c1	?	16.4µM*	12.7	·	-61.6*	-24.0

Bioassay records from PubChem.
